ELG1 genotoxic = qHTS screen for small molecules that induce genotoxicity in human embryonic kidney (HEK293T) cells expressing luciferase-tagged ELG1. HEK293T ELG1-luciferase reporter, luminescence, 16 h. Potency, µM (doses to about 46 µM), without a hit: at the top dose activity change, positive = activation, hits mostly activators. hit rate 1.3% among 330,000; note: % of control where 0% means no effect; nearly all actives have a fitted effect of over 60% in size
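16 hr compound incubation (37 °C, 5% CO2) of HEK293T cells carrying luciferase-tagged ELG1; luciferase then measured by ONE-Glo luminescence after 30 min at RT.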
Rab9 prom act = qHTS Assay for Rab9 Promoter Activators; hit rate 2.8% among 320,000; Potency, µM (titrated, usually from 9.22 µM), without a hit: at the highest dose activation, negative = inhibition, usual class: activators; Huh7 Rab9 promoter-luciferase reporter, luminescence, 24 h; AID 485297, 2010; note: % of control where 0% means no effect; nearly all actives have a fitted effect of over 60% in size
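Steps: seed 1500 Huh7 Rab9-luc cells per well, rest 2 h at 37 °C; add compound in DMSO; incubate 24 h; add luciferase reagent, 10 min ambient; read luminescence.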
FLuc counter = qHTS profiling assay for firefly luciferase inhibitor/activator using purifed enzyme and Km concentrations of substrates (counterscreen for miR-21 project); Luciferin 4-monooxygenase (Photinus pyralis), P08659; purified FLuc, Km substrates, luminescence inhibition; Potency, µM (top dose mostly 57.5 µM), inactives show at the highest dose activity change, negative = inhibition, hits mostly inhibitors; hit rate 6.9% among 360,000; AID 588342, 2011;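 note: plate controls were vehicle for no effect and reference inhibitor for full effect; nearly all actives have a fitted effect of over 55% in size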
Target sequence (P08659 whole entry, looked up): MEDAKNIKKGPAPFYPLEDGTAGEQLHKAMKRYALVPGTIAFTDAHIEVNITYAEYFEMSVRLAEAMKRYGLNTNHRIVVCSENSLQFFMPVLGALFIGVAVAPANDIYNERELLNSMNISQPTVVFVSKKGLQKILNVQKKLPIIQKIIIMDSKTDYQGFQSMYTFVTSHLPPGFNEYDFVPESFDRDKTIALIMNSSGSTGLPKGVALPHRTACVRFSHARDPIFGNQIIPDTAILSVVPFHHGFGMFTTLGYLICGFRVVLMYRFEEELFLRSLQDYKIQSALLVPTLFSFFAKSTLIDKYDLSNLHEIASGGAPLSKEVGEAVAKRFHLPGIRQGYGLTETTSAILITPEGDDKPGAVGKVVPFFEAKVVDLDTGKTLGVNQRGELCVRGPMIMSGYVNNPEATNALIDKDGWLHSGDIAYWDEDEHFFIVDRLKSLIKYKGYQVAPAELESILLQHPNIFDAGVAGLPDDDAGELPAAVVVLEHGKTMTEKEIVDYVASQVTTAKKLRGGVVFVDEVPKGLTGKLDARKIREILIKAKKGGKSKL
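Biochemical qHTS of compounds, final roughly 60 µM downward over six points, against 10 nM purified firefly luciferase using Km concentrations of substrates (10 uM D-luciferin, 10 uM ATP) in Tris acetate pH 7.5 buffer; luminescence output.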
SMN2 splice enh = qHTS Assay for Enhancers of SMN2 Splice Variant Expression; AID 1458, 2008; hit rate 2.8% among 210,000; Potency, µM (doses to about 46.1 µM), inactives show at the top dose activity change, positive = activation, actives largely listed as activators; HEK293 SMN2-luciferase splicing reporter, luminescence, 30-36 h; note: % of control where 0% means no effect; nearly all actives have a fitted effect of over 55% in size
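HEK293 cells carry an SMN2 […]–luciferase reporter in which exon 7 inclusion puts luciferase in frame. Cells were plated 10-12 h before compound addition, then incubated 30-36 h at 37C. ONE-Glo luminescence was read; sodium butyrate at 4.5 mM final served as control.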
NPC1 prom act = qHTS Assay for NPC1 Promoter Activators; Huh7 NPC1 promoter luciferase reporter, 24 h; hit rate 2.4% among 320,000; AID 485313, 2010; Potency, µM (doses to about 9.22 µM), for the others: at the top dose activation, actives largely listed as activators; note: % of control where 0% means no effect; nearly all actives have a fitted effect of over 60% in size
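NPC1 promoter–luciferase Huh7 cells; 24 h compound; luminescence.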
ELG1 repair inh = qHTS screen for small molecules that inhibit ELG1-dependent DNA repair in human embryonic kidney (HEK293T) cells expressing luciferase-tagged ELG1. HEK293T ELG1-luciferase reporter, luminescence, 16 h; DNA damage induced by 5-fluorouridine. Potency, µM (series often up to 46.1 µM), for the others: at the highest dose activity change, negative = inhibition, most hits filed as inhibitors. hit rate 2.3% among 330,000. AID 504467, 2011; note: % is set by controls: 0 for no effect and ±100 for the full control effect; nearly all actives have a fitted effect of over 55% in size
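Cells (2,000 per well) received 5-fluorouridine plus test compound or DMSO and were incubated 16 hr at 37 °C, 5% CO2. Luciferase activity was read by luminescence 30 min after ONE-Glo addition; signal suppression marked inhibition of damage-induced ELG1 function.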
Active calls of the source: *; ? = inconclusive; . = no result given; [ ] = another dose, or the depositor's remark. An excerpt weighted towards active compounds, which were near 9.4% of everything screened. Calls come from the whole dose curve; as a rule, active = well fitted curve in the direction sought with a large enough effect; inconclusive = small, poorly fitted or top-dose-only effect, or another doubt; inactive = no such curve, though single readings can be large; an effect the other way counts as inactive or inconclusive. Potency is the fitted concentration of half-maximal effect.

SMILES | ELG1 genotoxic | Rab9 prom act | FLuc counter | SMN2 splice enh | NPC1 prom act | ELG1 repair inh
O=C(c1cccc(Br)c1)c1coc2ccc(O)cc12 | ? | ? | 3µM* | . | ? | ?
CC(=O)N1CCN(C(=O)c2ccc3oc(CCCc4ccccc4)nc3c2)CC1 | 0%[9.26 µM] | 5% | 3% | . | -5% | 9%
Cc1cccc(N/N=C/c2ccccc2O)c1 | ? | 4µM* | 6µM* | 11µM* | ? | ?
COC(=O)c1ccc2c(c1)N(CC(=O)Nc1cccc(Cl)c1C)C(=O)c1ccccc1S2 | . | . | -2% | . | . | .
COc1ccc(S(=O)(=O)N(CC(=O)Nc2ccc3c(c2)OCO3)c2ccc(C)cc2)cc1 | . | . | ? | -5% | . | .
CSc1nc(-c2ccc(Cl)cc2)nn1C(=O)c1ccccc1 | 17% | ? | 11µM* | . | 25% | ?
CC1CCc2sc(C(=O)NNC(=S)NCC3CCCO3)cc2C1 (centres undefined) | 8% | 20% | -16% | . | -2% | 16%
COC(=O)c1sccc1NC(=O)C1C2C=CC(C2)C1C(=O)O (centres undefined) | 2% | -1% | 12% | -29% | -2% | 12%
COc1cccc2[nH]c3c(N4CCC(C)CC4)ncnc3c12 | -19% | 6% | ? | -25% | 5% | ?
COc1ccc2nc(NC(=O)CCn3cccc3)sc2c1 | 0% | -8% | -7% | -10% | ? | 26%
CC(=O)Nc1nc(-c2ccc3ccccc3c2)cs1 | ? | 1.1µM* | 1.3µM* | . | 0.63µM* | ?
Oc1c(C=Nc2cccc3cccnc23)sc2ccccc12 | 3.3µM* | -20% | 0.38µM* | -6% | -4% | ?
COc1cccc(-c2ccc3c(N)c(C(=O)NCc4ccc(Cl)cc4)sc3n2)c1 | . | . | -8% | 8% | . | .
COc1cc(/C=C/C(=O)c2ccc(O)cc2)ccc1OCC#N | -10% | -1% | ? | -1% | -4% | ?
COc1ccc(CCNC(=O)COC(=O)c2ccc(C)s2)cc1 | 1% | 0% | -5% | . | -1% | 14%
COc1ccccc1-c1nc2ccccc2nc1-c1ccccc1OC | -1% | -11% | 1% | 1% | -2% | -26%
O=C(Nc1ncc2c(n1)-c1ccccc1CC2)c1cccs1 | 1% | 20% | 19µM* | -5% | 15% | 1%
Cc1ccc(C)c(NC(=O)c2nc(S(C)(=O)=O)ncc2N(Cc2ccc(C(C)(C)C)cc2)Cc2ccco2)c1 | . | . | 1% | . | . | .
O=C(NC(=S)Nc1ccc2c(c1)OCCO2)c1cccc2ccccc12 | 16% | 22% | 15µM* | ? | 12% | ?
COC(=O)CSc1nc(-c2cccs2)ccc1C#N | 8.2µM* | 2.2µM* | ? | 14µM* | 1.8µM* | ?
COc1ccc(/C=C2\Oc3cc(OCC(=O)N4CCC[C@H]4CO)ccc3C2=O)c(OC)c1 | 4% | 2% | 13µM* | . | -4% | ?
COc1ccccc1CNC(=O)CCn1c(=O)c2ccccc2n(CC(=O)Nc2ccc(C)cc2C)c1=O | . | . | 0% | -4% | . | .
COc1cc(C(=O)O/N=C2\C=CC(=O)C=C2C)cc(OC)c1OC | 8% | -1% | -1% | -6% | -1% | 2%
COc1ccccc1CCCNC(=O)C1CCC(=O)N(Cc2ccccc2F)C1 (centres undefined) | ? | 4µM* | 21µM* | . | 2.8µM* | ?
O=C(NC1=NCCS1)c1ccc(Br)s1 | 7.3µM* | 3.5µM* | 7.6µM* | 11µM* | 3.5µM* | ?
SMILES | ELG1 genotoxic | Rab9 prom act | FLuc counter | SMN2 splice enh | NPC1 prom act | ELG1 repair inh
Cc1ccc(CN=C2Nc3ccccc3CS2)cc1 | 2.6µM* | 0.45µM* | 0.6µM* | 7.9µM* | 0.5µM* | ?
COc1ccc(C(=O)NC(=S)NCCc2ccccc2)cc1 | 13% | 22% | ? | 28% | 5% | 16%
O=C(Cn1c(=O)n(-c2ccc(Cl)cc2)c(=O)c2c3c(sc21)CCCCC3)Nc1cccc(Cl)c1 | . | . | 2% | -2% | . | .
COC(=O)[C@@H](C)NC(=O)c1ccc2oc(CCc3ccccc3)nc2c1 | ? | 2.5µM* | 21µM* | . | 4µM* | ?
Clc1ccc(-c2cn3c(n2)-c2ccccc2C3)cc1Cl | ? | 2.5µM* | 0.85µM* | 1µM* | 3.5µM* | ?
CCOC(=O)N1CCN(C(=O)c2ccc3oc(CCCc4ccccc4)nc3c2)CC1 | ? | 1.6µM* | 6µM* | . | 1.6µM* | ?
COc1ccc(CCNc2nc(N3CCCCC3)nc(N3CCCCC3)n2)cc1OC | -14% | -5% | -1% | 4% | -4% | 21µM*
CCCCCCCCn1ccc(=N)cc1 | -20% | -42% | 0% | . | -36% | 0.73µM*
Cc1cc2cc(NC(=O)c3ccco3)ccc2[nH]1 | 14% | ? | 15µM* | 27% | ? | ?
COC(=O)Cn1c(C)nc2c(sc3nc(C)cc(C)c32)c1=O | 16µM* | ? | 12µM* | 11µM* | ? | ?
COc1ccc(Cn2c(-c3ccco3)nc3oc4cc(OC)ccc4c(=O)c3c2=O)cc1 | ? | 4µM* | ? | 4% | 3.2µM* | 0%
Cc1ccc(Sc2ccc(N3CCC(C(=O)Nc4ccc(Cl)cc4)CC3)nn2)cc1 | . | . | -19% | 11% | . | .
COc1ccc2c(c1)c1c(c(=O)n(-c3ccccc3)c(=O)n1CC(=O)Nc1ccc(F)cc1)n2C | . | . | 1% | . | . | .
CCOc1ccc(-c2cc(C(=O)NCC3CCCO3)c3ccccc3n2)cc1 (centres undefined) | -11% | 18% | 5.4µM* | ? | 13% | ?
CC1(C)Cc2ccccc2C(N/N=C/c2ccc(Cl)cc2)=N1 | -5% | -3% | 17µM* | -8% | -2% | -2%
CCOc1cc(/C=N/NC(=O)c2ccc(-c3csc(Nc4ccc(C)cc4)n3)cc2)ccc1OCC(=O)O | -3% | 2.8µM* | ? | 13µM* | 3.2µM* | ?
CC(C)c1ccc(OCC(=O)Nc2ccc(S(=O)(=O)Nc3ncccn3)cc2)cc1 | . | . | 9.5µM* | 3% | . | .
CC(C)(C)OC(=O)C[C@H]1C/C=C\C[C@@H](CC(=O)N[C@H](CO)Cc2ccccc2)C(=O)N2CCC[C@H]2COC1=O | -1% | . | . | . | . | ?
C/C(CC(=O)Nc1ccccc1-c1ccccc1)=N\NC(=O)COc1ccc(C)cc1Br | 23µM* | 22% | -11% | -11% | 15% | 0%
CCCCc1ccc(-c2ccc(Br)cc2)nc1 | ? | 1µM* | 1.2µM* | 3.5µM* | 1.3µM* | ?
CCOC(=O)C(=CNc1cccc(C)c1C)C(=O)OCC | 1% | -3% | ? | 7% | 1% | 3%
